This is an account of results in PubChem BioAssay AID2688 (National Center for Advancing Translational Sciences (NCATS), 2010).

The list shows a part of the results. Records with an inconclusive call do not appear. Calls of active or inactive are those of the source.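 Rule for the calls: active = compounds whose IC50 for blocking JMJD2E demethylation is below 100 µM; inconclusive = dose dependent effect but IC50 above 100 µM; inactive = the rest.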

Chain of Lysine-specific demethylase 4E (Homo sapiens) (B2RXH2 1-337 limits assumed): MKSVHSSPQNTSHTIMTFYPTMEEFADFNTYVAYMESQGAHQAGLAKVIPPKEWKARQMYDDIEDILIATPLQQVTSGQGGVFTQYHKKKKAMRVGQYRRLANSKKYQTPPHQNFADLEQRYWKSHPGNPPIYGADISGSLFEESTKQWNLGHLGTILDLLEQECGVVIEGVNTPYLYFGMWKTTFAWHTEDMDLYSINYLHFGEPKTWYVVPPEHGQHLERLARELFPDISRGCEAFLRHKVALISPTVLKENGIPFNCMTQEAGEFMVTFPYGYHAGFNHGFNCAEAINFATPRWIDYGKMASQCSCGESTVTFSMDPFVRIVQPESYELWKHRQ

The assay deals with Lysine-specific demethylase 4E (Homo sapiens) (UniProt B2RXH2). The experiment in a line: MALDI-TOF-MS Assay for Inhibitors of Human Jumonji Domain Containing 2E (JMJD2E). The settings on record: recombinant JMJD2E demethylation. An excerpt:
The fine interplay among methylation states of several lysine residues on the tails of histone proteins is a major determinant of the transcriptional state of the associated DNA coding regions and is commonly referred to as the histone code. Histone lysine demethylases catalyze the removal of methyl groups from methylated lysine sidechains on histones H3 and H4, thus antagonizing the reactions catalyzed by histone lysine methyltransferases. […] In search for novel inhibitors of JMJD2E demethylase, a member of the largest set of histone demethylases belonging to the Fe(II) and 2-oxoglutarate oxygenase (2OG) superfamily, we performed a quantitative high-throughput screen (Inglese 2006). See AID 2147 for details on the primary screen. […]
For the MS assays, JMJD2E (2 uM), FAS (10 uM) and SA (100 uM) in HEPES buffer, 50 mM, pH 7.5, were incubated with inhibitor (stock solutions in DMSO, final in-assay concentration varied, but final DMSO concentration was 5% of assay mix) for 15 min at room temperature. […] The relative intensities of different methylation states observed in the mass spectra were then used to calculate percentage demethylation, and IC50s were calculated from the variation in percentage demethylation at different inhibitor concentrations.
Turning to `Oc1ccc(/C=C/c2c(F)cccc2F)c2cccnc12`, the Potency was 89.6 µM (active).

Consider `Nc1ccc(Nc2cc(O)c3ncccc3c2)cc1`, for which the Potency was 20.2 µM (active).
